Source: PubChem BioAssay
The list is not random: actives were taken first. Their share in the collection is about 9.9%.
KB-3-1 tox = kills parental KB-3-1 adenocarcinoma cells; KB-3-1 viability, CellTiter-Glo ATP luminescence, 72 h; Potency, µM (top dose mostly 46.1 µM), usual class: cytotoxic; 400,000 tested, 1.4% active; AID 1347075; further: nearly all actives have a fitted effect of over 60% in size
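Cells are dispensed, compounds pinned in, plates held at 37 °C for 72 h, then CellTiter-Glo is added and luminescence read after 10 minutes. Cell line: parental KB-3-1 in phenol-red-free DMEM, 10% FBS.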
MCF10A rereplic = induces DNA re-replication in MCF 10a normal breast cells; MCF 10A DNA re-replication, Hoechst nuclear intensity, 48 h; 350,000 tested, 2.9% active; Potency, µM (titrated, usually from 46.1 µM), most hits filed as activators; AID 624296; further: nearly all actives have a fitted effect of over 50% in size
SW480 rerep = DNA re-replication induction in SW480 cells | 340,000 tested, 1.8% active | Potency, µM (top dose mostly 46.1 µM), usual class: activators | AID 624297 | SW480 DNA re-replication, Hoechst DNA content imaging, 48 h; further: nearly all actives have a fitted effect of over 55% in size
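Image-based DNA-content assay: after two days of treatment, nuclei were labelled with the DNA dye Hoechst and imaged, and hits were compounds raising the count of nuclei showing high fluorescence intensity.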
KB-V1 cytotox = kills drug-selected multidrug resistant KB-V1 cells; 400,000 tested, 3.4% active; AID 1347076; Potency, µM (top dose mostly 46.1 µM), most hits filed as cytotoxic; KB-V1 MDR cells viability, CellTiter-Glo, 72 h; further: nearly all actives have a fitted effect of over 60% in size
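KB-V1 cells (P-gp-expressing MDR subline of KB-3-1) in phenol-red-free DMEM with 10% FBS were exposed to library compounds over a concentration series for 72 h at 37 degrees C. Viability read by CellTiter-Glo luminescence; concentration-effect curves fitted after normalization.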
IL1B secr inh = blocks inflammasome-driven IL-1 beta release; THP-1 LPS/ATP IL-1B secretion, AlphaLISA, 16 h; stronger effect = lower value; activity change, % at 57.5 µM; 360,000 tested, 4.7% active; in the data active means activity change below about -50%; inconclusive means mostly about -30% to -49%
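Secreted IL-1B measured by AlphaLISA bead assay after 16 h compound exposure of THP-1 cells; compounds (final up to 57.5 uM) added 1 h before LPS (250 ng/mL) and ATP (1.25 mM) stimulation; lower signal means less secretion.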
Large screens that a line does not name were inactive; ! = not confirmed by another sample. Unless noted, the call rests on the fitted dose curve; in most records, active means well fitted curve in the direction sought with a large enough effect; inconclusive means small, poorly fitted or top-dose-only effect, or another doubt; inactive means no such curve, though single readings can be large; an effect the other way counts as inactive or inconclusive.

COc1cc(/C=N\NC(=O)CNC(=O)C2COc3ccccc3O2)ccc1O (stereo not given)	none
COc1ccc(CN(C(=O)c2snc(C(N)=O)c2N)C(C(=O)NC2CCCC2)c2ccc(OC)c(OC)c2)cc1 (stereo not given)	SW480 rerep inconclusive
CCOc1ccccc1CN1CCN(Cc2ccc3cc(F)ccc3n2)CC1CCO (stereo not given)	MCF10A rereplic inconclusive
O=C1C(Cl)=C(N2CCOCC2)C(=O)N1CCc1ccccc1	KB-V1 cytotox 14.6µM
O=C(CSc1nnc(-c2cccs2)n1Cc1ccccc1)NCc1ccc2c(c1)OCO2	IL1B secr inh -61
CCN(CC)S(=O)(=O)c1ccc(C(=O)NCCSc2c(-c3ccc(C)cc3)[nH]c3ccccc23)cc1	none (no result: MCF10A rereplic, SW480 rerep, IL1B secr inh)
COc1ccccc1NC(=O)NNC(=O)C(C)Oc1ccc2ccccc2c1 (stereo not given)	none
COc1ccc(OC)c(Nc2cc(-c3ccccc3)nc(N)n2)c1	KB-3-1 tox 1.03µM, MCF10A rereplic 0.651µM, SW480 rerep 2.59µM, KB-V1 cytotox 1.3µM
COc1ccccc1-c1cc(C(F)(F)F)nc(N2CCCC2)n1	MCF10A rereplic 25.9µM
CCc1ccc(S(=O)(=O)/N=C2\C=C(NS(=O)(=O)c3ccccc3)C(=O)c3ccccc32)cc1	none
Cc1cccc(/C=N/NC(=O)c2cc(Br)ccc2O)n1	none
C=CCn1c(C)cc(-c2csc(NCC)n2)c1C	MCF10A rereplic inconclusive, SW480 rerep inconclusive, KB-V1 cytotox inconclusive, IL1B secr inh -55
CCCC(=O)N(CCN1CCOCC1)c1nc2c(F)cc(F)cc2s1	SW480 rerep inconclusive
CCCCN1C(=O)/C(=C/C=C2\Oc3ccccc3N2CC)SC1=S	none
CCOC(=O)c1c(-c2ccccc2Cl)csc1NC(=O)c1cc(S(=O)(=O)N2CCOCC2)ccc1C	MCF10A rereplic inconclusive, KB-V1 cytotox 10µM
COc1cc(/C=C2\SC(=S)N(C(C(=O)O)c3ccccc3)C2=O)ccc1O (stereo not given)	none
O=c1oc2ccccc2nc1/C=C(O)/C=C\c1ccccc1	MCF10A rereplic inconclusive, IL1B secr inh -54
Cc1nc2c(OCc3ccc(OC(F)F)cc3)cccn2c1N(C)C(=O)CCC1CCCC1	KB-V1 cytotox inconclusive, IL1B secr inh -58 (no result: MCF10A rereplic, SW480 rerep)
COc1ccc(CCNS(=O)(=O)c2cccc(S(=O)(=O)N3CCCC3)c2)cc1OC	KB-V1 cytotox 18µM
CSCC[C@H](NS(=O)(=O)c1ccc(C(C)=O)cc1)c1nnc2ccccn12	none
Cc1ccc(Nc2nc(N)nc(CN3CCN(c4ccccc4)CC3)n2)cc1Cl	MCF10A rereplic 18µM, KB-V1 cytotox 16µM, IL1B secr inh inconclusive
CC(OC(=O)Cc1c[nH]c2ccccc12)C(=O)Nc1ccc(S(N)(=O)=O)cc1 (stereo not given)	none
c1ccc(-n2cnc3cc(NCc4ccco4)ccc32)cc1	KB-3-1 tox 23µM, MCF10A rereplic inconclusive, SW480 rerep inconclusive, KB-V1 cytotox inconclusive
COc1ccc(N(C(=O)c2ccccc2C)S(=O)(=O)c2cccs2)cc1	KB-3-1 tox 0.82µM, MCF10A rereplic 1.16µM, SW480 rerep 2.59µM, KB-V1 cytotox 1.3µM
COc1ccc2c(c1)c1ccc3c(c1n2C)C(=O)C=CC3=O	MCF10A rereplic inconclusive
OCC1(Cc2ccccc2F)CCCN(Cc2c(F)ccc(F)c2F)C1 (stereo not given)	MCF10A rereplic inconclusive, IL1B secr inh inconclusive
CC1CN2C(c3ccc([N+](=O)[O-])cc3)=CSC2=N1 (stereo not given)	none
CC(=O)N1CC(=O)N(c2ccccc2)C1=O	none
COc1ccccc1OCCNc1nc2c(c(=O)n(C)c(=O)n2C)n1C	MCF10A rereplic inconclusive, SW480 rerep inconclusive, KB-V1 cytotox inconclusive
COc1cccc(C(=O)NCCS(=O)(=O)N2CCN(C(=O)c3ccco3)CC2)c1	KB-V1 cytotox inconclusive
COc1ccc(C(=O)N/N=C\C(C)=C\c2ccccc2)cc1OC	KB-3-1 tox inconclusive, MCF10A rereplic inconclusive, KB-V1 cytotox inconclusive, IL1B secr inh -94
COc1ccc(C2c3[nH]c4ccccc4c3C[C@H]3C(=O)N(C4CCN(Cc5ccccc5)CC4)CC(=O)N23)cc1OC (stereo not given in full)	KB-3-1 tox inconclusive, MCF10A rereplic inconclusive, SW480 rerep 18.4µM
O=C(CN1CCC(n2nnc3cc(C(F)(F)F)ccc32)CC1)Nc1ccc2c(c1)OCCO2	none
COc1ccccc1CN1C2CCCC1CC(NC(=O)/C=C/c1ccccc1)C2 (stereo not given)	IL1B secr inh -76.6
CCCCn1nnnc1C(c1cc2ccccc2o1)N1CCN(c2ccncc2)CC1 (stereo not given)	KB-V1 cytotox inconclusive, IL1B secr inh -60.8 (no result: MCF10A rereplic, SW480 rerep)
c1ccc(-c2nc(N3CCNCC3)nc3ccccc23)cc1	MCF10A rereplic 0.71µM, SW480 rerep 23µM, KB-V1 cytotox inconclusive, IL1B secr inh inconclusive
O[C@@H](c1cc(C(F)(F)F)nc2c(C(F)(F)F)cccc12)[C@H]1CCCCN1	KB-3-1 tox 18µM!, MCF10A rereplic inconclusive, SW480 rerep inconclusive, KB-V1 cytotox inconclusive, IL1B secr inh inconclusive
Cc1ccnc(Nc2nc(-c3ccccc3)cs2)c1	KB-3-1 tox inconclusive
CCc1ccccc1NC(=O)CN1CCN(CC(=O)Nc2ccc3c(c2)OC2(CCCCC2)O3)CC1	KB-3-1 tox inconclusive, MCF10A rereplic 6.51µM, SW480 rerep 8.2µM
CCOc1ccc(NC(=O)CCS(=O)(=O)c2cc3c4c(c2)CCN4C(=O)CC3)cc1	none (no result: MCF10A rereplic, SW480 rerep, IL1B secr inh)
O=C(CCCc1nc(-c2ccc(Cl)cc2)no1)NCC1CCCO1 (stereo not given)	KB-3-1 tox 10.3µM, KB-V1 cytotox 13µM
CC1CCC(C(C)C)C(OCC(O)CNC(C)c2ccccc2)C1 (stereo not given)	KB-3-1 tox inconclusive, MCF10A rereplic 16µM, KB-V1 cytotox 21µM, IL1B secr inh -108
COc1ccccc1Nc1c2ccccc2nc2ccccc12	KB-3-1 tox inconclusive, MCF10A rereplic inconclusive, SW480 rerep inconclusive, KB-V1 cytotox 15µM, IL1B secr inh -93
CSc1ccc(C(=O)/C=C/c2ccc(N)cc2)cc1	KB-3-1 tox inconclusive, MCF10A rereplic 23µM, SW480 rerep inconclusive, KB-V1 cytotox inconclusive, IL1B secr inh -99
CCCOc1ccc2ccccc2c1/C=N/n1c(C)nnc1-n1nc(C)cc1C	KB-3-1 tox 5.2µM, MCF10A rereplic 10µM, SW480 rerep 21µM, KB-V1 cytotox 5.8µM
COc1ccccc1CNC(=O)CCCc1nnc2n(C)c(=O)c3sccc3n12	none
COCCCNC(=O)COc1ccc(Br)cc1Cl	KB-V1 cytotox 20.6µM
CCCc1cc(-c2[nH]ncc2-c2ccc3c(c2)OCCCO3)c(O)cc1O	KB-3-1 tox inconclusive, KB-V1 cytotox inconclusive
